This is an account of results in PubChem BioAssay (Tox21).

Values joined by “and” are separate entries in the source; they are usually repeats but may differ in a detail not shown here. Identical values can stand only once. Results filed as inconclusive are left out. Where a structure was tested more than once in an assay, its records may differ in their call. Active and inactive are the calls of the source. Unless noted, calls come from the whole dose curve; as a rule, active = well fitted curve in the direction sought with a large enough effect in the repeat runs; inconclusive = weak or mixed curves; inactive = no such curve, though single readings can be large; an effect the other way counts as inactive or inconclusive.

A short description of assay [1]: qHTS assay to identify small molecule agonists of the constitutive androstane receptor (CAR) signaling pathway - cell viability counter screen (AID 1224836). Note: nearly all actives have a fitted effect of over 45% in size. Summed up:
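HepG2-CYP2B6-hCAR, 2500 cells/well, 4 h pre-incubation; cpd 15 conc + PK11195 0.75 uM final; 23 h, 37 C/5% CO2; CellTiter-Fluor, fluorescence.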
(In qHTS, concentration-response curves come from the screen itself.)

The nature of assay [2]: qHTS assay to identify small molecule antagonists of the constitutive androstane receptor (CAR) signaling pathway - cell viability counter screen (AID 1224837). Note: nearly all actives have a fitted effect of over 45% in size. Summed up: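 HepG2 cells stably expressing hCAR and a CYP2B6-2.2kb reporter were plated and pre-incubated 4 hr at 37 C/5% CO2, then given compounds at 15 concentrations plus 50 nM CITCO (final). After 23 hr, viability was read by CellTiter-Fluor fluorescence.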

Assay [3] addresses Nuclear receptor subfamily 1 group I member 3 (Homo sapiens) (UniProt Q14994). As to the kind of experiment: qHTS assay to identify small molecule antagonists of the constitutive androstane receptor (CAR) signaling pathway (AID 1224838). Note: nearly all actives have a fitted effect of over 40% in size. Note: potency is the fitted concentration of half-maximal effect. Summed up:
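HepG2 cells stably co-transfected with hCAR and a CYP2B6-2.2kb luciferase reporter were seeded 4 h before compound addition at 15 concentrations. Cells were stimulated with 50 nM CITCO (final) for 24 h at 37 C; luciferase luminescence was then read.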

The target is the same in assay [4]. Briefly: qHTS assay to identify small molecule agonists of the constitutive androstane receptor (CAR) signaling pathway (AID 1224839).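 Note: HepG2 cells stably carrying human CAR and a CYP2B6 luciferase reporter; nearly all actives have a fitted effect of over 15% in size.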 Summed up:
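HepG2-CYP2B6-hCAR cells, 2500/well, 4 h pre-incubation; compounds 15 conc.; PK11195 0.75 uM final; 24 h, 37 C/5% CO2; ONE-Glo luciferase read.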

Assay [5] can be described thus: qHTS assay to identify small molecule antagonists of the estrogen related receptor signaling pathway with the pleiotropic PPARgamma coactivator (PGC) from Tox21 10K library - cell viability counter screen (AID 1224840; active = well fitted cell-killing curve with a large enough effect in the repeat runs, not every such curve was filed as active; note: nearly all actives have a fitted effect of over 40% in size). Summed up:
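PGC/ERR cells were seeded at 2,000 cells/well and left 6 hours at 37 C/5% CO2 before pin-tool addition of compounds in DMSO. After 17.5 hours at 37 C, CellTiter-Fluor was added and fluorescence read 30 minutes later.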

Assay [6] in a line: qHTS assay to identify small molecule antagonists of the estrogen related receptor signaling pathway with the pleiotropic PPARgamma coactivator (PGC) from Tox21 10K library (AID 1224841; call rule not given here; note: actives are mostly falling curves and most rising ones were filed inactive; nearly all actives have a fitted effect of over 50% in size; note: potency is the fitted concentration of half-maximal effect). Summed up: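 PGC/ERR reporter cells were seeded at 2,000 cells/well and held 6 hours at 37 C/5% CO2 before pin-tool addition of compounds in DMSO. After 18 hours at 37 C, One-Glo was added and luminescence read after 30 minutes at room temperature.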

Assay [7] is described as follows: qHTS assay to identify small molecule agonists of the estrogen related receptor signaling pathway with the pleiotropic PPARgamma coactivator (PGC) from Tox21 10K library (AID 1224842). Note: nearly all actives have a fitted effect of over 15% in size. Summed up:
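PGC/ERR reporter cells (NTP line) were seeded 2,000 per well, rested 6 h at 37 C/5% CO2, then pin-dosed with compounds in DMSO for 18 h at 37 C; luciferase read by One-Glo luminescence after 30 min at room temperature.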

A short description of assay [8]: qHTS assay to identify small molecule agonists of H2AX (AID 1224845; active = well fitted activation curve with a large enough effect in the signal ratio in the repeat runs, not every such curve was filed as active; the % refers to the signal ratio). Summed up: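 Wild-type CHO-K1 cells plated overnight, then exposed 3 hr at 37C to compounds at 15 concentrations (0.76% DMSO). Lysed, then HTRF anti-pH2AX(S139)-cryptate/anti-H2AX-d2 detection after 24 hr at room temperature; emissions 665 and 620 nm.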
A short description of assay [9]: qHTS assay to identify small molecule agonists of the hypoxia (HIF-1) signaling pathway (AID 1224846; active = well fitted activation curve with a large enough effect in the signal ratio in the repeat runs, not every such curve was filed as active; the % refers to the signal ratio). Summed up: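 HRE-bla ME-180 cells (beta-lactamase reporter under hypoxia response element) were plated at 2,000 cells/well in medium with 0.5% dialyzed FBS, rested 5 hrs, then given compounds in DMSO for 17 hrs at 37C, 5% CO2. Reporter induction was read with CCF4-AM FRET substrate.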

Assay [10] can be described thus: qHTS assay to identify small molecule antagonists of the estrogen related receptor (ERR) signaling pathway from Tox21 library (AID 1224848). Note: nearly all actives have a fitted effect of over 50% in size. Note: potency is the fitted concentration of half-maximal effect. Summed up:
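Screening used an ERR reporter line supplied by NTP, exposed for 18 h at 37 C to library compounds delivered in DMSO. Signal was luciferase luminescence developed with ONE-Glo at room temperature for 30 min.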

Assay [11] can be described thus: qHTS assay to identify small molecule agonists of the estrogen related receptor (ERR) signaling pathway from Tox21 library (AID 1224849; calls by dose curve; note: nearly all actives have a fitted effect of over 15% in size). The following applies: ERR reporter cell line, ONE-Glo luciferase, 18 h. Summed up: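 ERR reporter cell line (NTP) seeded, rested 6 h at 37 C/5% CO2, then pinned with Tox21 compounds in DMSO. After 18 h at 37 C, ONE-Glo luciferase luminescence was read following 30 min at room temperature.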

Assay [12] can be described thus: qHTS RealTime-Glo MT Cell Viability Assay in HepG2 cells - 24 hour (AID 1224867). Note: nearly all actives have a fitted effect of over 50% in size. Summed up:
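Tox21 10K library screened in qHTS format on HepG2 cells carrying RealTime-Glo reagents. Compounds were added after a 5 h preincubation, and the luminescent signal from continuous culture was measured repeatedly during 40 h treatment.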

Assay [13] can be described thus: A CellTox Green Cytotoxicity Assay to monitor cytotoxicity in HEK293 cells - 0 hour (AID 1224869). Note: nearly all actives have a fitted effect of over 50% in size. Summed up:
(§1)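 HEK293 cells premixed with CellTox Green dye were seeded at 600 cells/well and left 5 h at 37 C/5% CO2 before pin transfer of 23 nL compound in DMSO. Fluorescence from dye bound to dead-cell DNA was read during 40 h treatment.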

A short description of assay [14]: qHTS RealTime-Glo MT Cell Viability Assay in HepG2 cells - 40 hour (AID 1224870). Note: nearly all actives have a fitted effect of over 50% in size. Summed up: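 HepG2 cells mixed with RealTime-Glo MT reagents (NanoLuc plus cell-permeant prosubstrate) were seeded at 600 cells/well, incubated 5 h at 37 C/5% CO2, then pinned with compounds in DMSO; nonlytic luminescence tracked viability during 40 h treatment.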
For assay [15], the target named is Thyrotropin receptor (Homo sapiens) (UniProt P16473). Briefly: qHTS assay to identify small molecule agonists of the thyroid stimulating hormone receptor (TSHR) signaling pathway (AID 1224843; calls by dose curve; note: nearly all actives have a fitted effect of over 45% in size). Summed up: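 Cell line HEK293 with TSHR; density 800/well. Exposure 30 min RT. Readout HTRF cAMP (cAMP-d2/anti-cAMP-cryptate), 1 h RT before reading.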
Assay [16] in a line: qHTS assay to identify small molecule agonists of H2AX - cell viability counter screen (AID 1224847; calls by dose curve; note: nearly all actives have a fitted effect of over 30% in size; note: potency is the fitted concentration of half-maximal effect). Summed up: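 Cells plated first: CHO-K1, 1000 per well in 10% FBS medium, incubated overnight at 37C. Then 15-point compound titration added (final DMSO 0.76%) for 3 hr. Finally CellTiter-Glo added and luminescence read.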
Assay [17] can be described thus: qHTS RealTime-Glo MT Cell Viability Assay in HEK293 cells - 32 hour (AID 1224868). Note: nearly all actives have a fitted effect of over 50% in size. Note: potency is the fitted concentration of half-maximal effect. Summed up: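 Luminescence generated by NanoLuc from substrate produced by living HEK293 cells served as the viability signal. Each value reflects the reading at its stated time point during continuous 40 h compound exposure at 37 C.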
Assay [18] is described as follows: qHTS assay to identify small molecule agonists of the hypoxia (HIF-1) signaling pathway - cell viability counter screen (AID 1224844; calls by dose curve; note: nearly all actives have a fitted effect of over 50% in size). Summed up:
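HRE-bla ME-180 cells in medium with 0.5% dialyzed FBS were preincubated 5 hrs at 37C, exposed to compounds for 17 hrs, then viability was read as CellTiter-Glo luminescence after 30 min at room temperature, in the reporter wells.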

Assay [19] can be described thus: A CellTox Green Cytotoxicity Assay to monitor cytotoxicity in HEK293 cells - 40 hour (AID 1224871). Note: nearly all actives have a fitted effect of over 45% in size. Summed up: as §1
% is set by controls: 0 for no effect and ±100 for the full control effect.

Sequence of Nuclear receptor subfamily 1 group I member 3 (Homo sapiens) (Q14994 whole entry, looked up): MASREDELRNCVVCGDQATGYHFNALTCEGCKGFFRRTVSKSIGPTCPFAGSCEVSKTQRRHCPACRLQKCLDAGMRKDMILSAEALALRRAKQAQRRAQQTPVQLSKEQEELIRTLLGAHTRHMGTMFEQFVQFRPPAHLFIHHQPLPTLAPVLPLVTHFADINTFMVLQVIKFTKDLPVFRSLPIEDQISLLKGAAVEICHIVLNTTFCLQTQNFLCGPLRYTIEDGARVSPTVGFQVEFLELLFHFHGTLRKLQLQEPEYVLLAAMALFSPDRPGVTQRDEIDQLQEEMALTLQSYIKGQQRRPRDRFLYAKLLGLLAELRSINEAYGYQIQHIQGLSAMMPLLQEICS
Sequence of Thyrotropin receptor (Homo sapiens) (P16473 whole entry, looked up): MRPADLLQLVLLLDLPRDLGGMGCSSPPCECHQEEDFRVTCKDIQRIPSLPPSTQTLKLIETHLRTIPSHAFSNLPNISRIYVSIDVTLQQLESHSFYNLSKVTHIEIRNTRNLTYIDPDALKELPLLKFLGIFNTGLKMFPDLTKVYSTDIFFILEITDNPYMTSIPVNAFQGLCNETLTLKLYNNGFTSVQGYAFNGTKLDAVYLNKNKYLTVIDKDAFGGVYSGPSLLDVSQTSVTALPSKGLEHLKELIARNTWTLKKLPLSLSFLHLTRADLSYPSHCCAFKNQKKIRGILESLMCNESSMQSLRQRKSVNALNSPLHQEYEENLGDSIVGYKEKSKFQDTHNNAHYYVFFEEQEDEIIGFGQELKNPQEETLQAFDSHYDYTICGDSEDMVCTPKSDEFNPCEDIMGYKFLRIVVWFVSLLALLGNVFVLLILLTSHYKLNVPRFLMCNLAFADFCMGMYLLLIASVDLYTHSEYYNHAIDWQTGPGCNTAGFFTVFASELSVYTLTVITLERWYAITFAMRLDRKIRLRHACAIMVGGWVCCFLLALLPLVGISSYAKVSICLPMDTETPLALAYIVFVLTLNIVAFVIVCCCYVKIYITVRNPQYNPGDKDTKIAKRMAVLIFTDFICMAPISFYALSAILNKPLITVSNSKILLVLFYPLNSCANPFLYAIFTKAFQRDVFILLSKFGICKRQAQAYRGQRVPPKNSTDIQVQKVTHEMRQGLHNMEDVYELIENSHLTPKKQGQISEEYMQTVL

As for `COc1ccc(C(Cl)=C(c2ccc(OC)cc2)c2ccc(OC)cc2)cc1`, the Potency entry in assay [1], in [2], in assay [3], in assay [4], in assay [5] and in [7] was “inactive” in each case. Besides, the Potency entry in [8], in assay [12], in assay [13] and in [14] was “inactive” in each case. Moreover, the Potency in [6] is 27.2 µM (active) and 30.6 µM (active) and 23.7 µM (active); in [10], 21.6 µM (active) and 27.3 µM (active) and 26.6 µM (active). Also, the outcome in [9] was inactive. Besides, the activity change, positive = activation in [11] (at 42.5 µM (top of the series)) was -32.5% (inactive); in [11] (at 92.4 µM (top of the series)), -45.8% (inactive) and -43.7% (inactive).
`CC(C)C(=O)Nc1ccc([N+](=O)[O-])c(C(F)(F)F)c1`: the Potency result in [1], in assay [2], in [3], in [4], in assay [5] and in [7] was “inactive” each time. For the same compound, the Potency entry in assay [15], in assay [8], in assay [12], in assay [13] and in assay [14] was “inactive” each time. In addition, the Potency in assay [6] is 28.1 µM (active) and 30.6 µM (active) and 21.1 µM (active); in [16] it was 104 µM (active) and inactive; in assay [10] it was 25 µM (active) and 27.3 µM (active) and 13.3 µM (active); in assay [17] it was 12.6 µM (active) and 19.5 µM (active) and 9.52 µM (active). For the same compound, the activity change, positive = activation was -30.7% (inactive) in assay [11] (at 42.5 µM (top of the series)); -65.7% (inactive) and -58.2% (inactive) in [11] (at 92.4 µM (top of the series)).
As to `CN(C)CCOC(C)(c1ccccc1)c1ccccn1` (configuration not stated), the Potency entry in [1], in assay [2], in assay [3], in [4], in assay [5] and in assay [6] was “inactive” each time. The Potency result in assay [7], in assay [15], in assay [8], in [10], in [12] and in [17] was “inactive” each time. In addition, the Potency entry in assay [13] and in assay [14] was “inactive” each time. Moreover, the activity change, positive = activation in [11] (at 42.5 µM (top of the series)) was 0.337% (inactive); in [11] (at 92.4 µM (top of the series)), 3.01% (inactive) and -2.07% (inactive).
With `Nc1c2c(nc3ccccc13)CCCC2`, the Potency result in [1], in [2], in [4], in assay [5], in [6] and in assay [7] was “inactive” in each case. The Potency entry in assay [15], in assay [18], in [8], in assay [12], in [17] and in assay [13] was “inactive” throughout. Besides, the Potency entry in assay [14] is “inactive”. The Potency is 54.5 µM (active) and 43.3 µM (active) and inactive in [3]; 61.1 µM (active) and 54.5 µM (active) and inactive in assay [10]. Also, the activity change, positive = activation was -6.1% (inactive) in assay [11] (at 42.5 µM (top of the series)); -44% (inactive) and -30.5% (inactive) in [11] (at 92.4 µM (top of the series)).
On to `O=C(O)c1ccccc1`, for which the Potency entry in [1], in [2], in [3], in assay [4], in assay [5] and in assay [15] was “inactive” throughout. Besides, the Potency result in assay [8], in assay [16], in [12], in assay [13], in assay [14] and in assay [19] was “inactive” in each case. Also, in assay [9], the outcome was inactive.
In the case of `O=C(O)CC(O)C(=O)O` (configuration not stated), the Potency entry in assay [1], in [2], in [3], in assay [4], in assay [5] and in [15] was “inactive” in each case. Further, the Potency entry in assay [18], in assay [8], in [16], in [12], in assay [17] and in assay [13] was “inactive” each time. The Potency entry in [14] was “inactive”. Also, in [9], the compound was classed as inactive.
